hgDAF12 agonist – activates the H. glycines DAF-12 receptor ligand-binding domain; HEK293 GAL4-hgDAF12 UAS-luciferase reporter, agonist luminescence; normalized to butyrate control; activation, % at 6.8 µM; actives 1.8% (n = 370,000); AID 687014;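 active means activation above a cutoff set at the mean of all screened compounds plus 3 SD, cut at about 10% in these data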
DAX1 inh-1 – DAX1 (NR0B1) inhibition, primary screen | HEK293T StAR-luciferase reporter, SF-1/DAX-1 repression relief | inhibition, % at 6.8 µM | actives 1.1% (n = 370,000) | AID 652010;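 active means inhibition above the mean over all tested compounds plus 3 SD, cut at about 3.6% in these data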;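 further: higher inhibition means more luminescence from relief of DAX-1 repression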
hcDAF-12 act – activates DAF-12 receptor from parasite H. contortus; actives 1.4% (n = 370,000); activation, % at 6.8 µM; HEK293 hcDAF-12 lit1-tk-luc reporter, luminescence; 0% DMSO, 100% Δ7-dafachronic acid;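 active means activation above the mean of all tested compounds plus 3 SD, cut at about 5.5% in these data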
ssDAF-12 act – activates DAF-12 receptor from parasite S. stercoralis; HEK293 ssDAF-12/GRIP1 lit1-tk-luc reporter, luminescence; % of 3 µM dafachronic acid response; activation, % at 6.8 µM; actives 1% (n = 370,000);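 active means activation above the mean over all tested compounds plus 3 SD, cut at about 0.9% in these data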
DAX1 inh-2 – inhibits human nuclear receptor DAX1; AID 504766; P51843; HEK293 Gal4-DAX1 luciferase reporter, luminescence; actives 0.99% (n = 340,000); inhibition, % at 6.75 µM;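 active means inhibition above the mean over all tested compounds plus 3 SD, cut at about 4.2% in these data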;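 further: inhibition shows as a rise in luminescence from relieved DAX1 repression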
DAX1 inh confirm – confirmation of human DAX1 (NR0B1) inhibitors; shares compounds with DAX1 inh-1; HEK293T StAR-promoter luciferase reporter, SF-1/DAX-1 repression; inhibition, % at 6.8 µM; actives 87% (n = 2,400);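 active means inhibition above the average of every tested compound plus 3 SD, cut at about 3.8% in these data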;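 further: active compounds raise luminescence by relieving repression of the StAR reporter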
SF1 AF2mut Luc – nonselective inhibitor or artifact in SF-1 mutant DAX1 counter-screen. shares compounds with DAX1 inh-1. HEK293 StAR-luciferase, SF-1 AF2 mutant, luminescence. inhibition, % at 6.8 µM. actives 78% (n = 2,400);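 active means inhibition above the mean of all tested compounds plus 3 SD, cut at about 3% in these data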
LXRb hcDAF ctr – activates human LXR-beta, counter-screen for hcDAF-12 agonists; shares compounds with hcDAF-12 act; activation, % at 6.8 µM; AID 743027; 3,400 tested, under 10 active; HEK293 Gal4-LXR tk-luc reporter, luminescence, 24 h; normalized: DMSO 0%, positive control 100%;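 active means mean percent activation of the reporter above a cutoff set as the average over tested compounds plus their standard deviation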
Target sequence (P55055 whole entry, looked up, the tested form may be a part): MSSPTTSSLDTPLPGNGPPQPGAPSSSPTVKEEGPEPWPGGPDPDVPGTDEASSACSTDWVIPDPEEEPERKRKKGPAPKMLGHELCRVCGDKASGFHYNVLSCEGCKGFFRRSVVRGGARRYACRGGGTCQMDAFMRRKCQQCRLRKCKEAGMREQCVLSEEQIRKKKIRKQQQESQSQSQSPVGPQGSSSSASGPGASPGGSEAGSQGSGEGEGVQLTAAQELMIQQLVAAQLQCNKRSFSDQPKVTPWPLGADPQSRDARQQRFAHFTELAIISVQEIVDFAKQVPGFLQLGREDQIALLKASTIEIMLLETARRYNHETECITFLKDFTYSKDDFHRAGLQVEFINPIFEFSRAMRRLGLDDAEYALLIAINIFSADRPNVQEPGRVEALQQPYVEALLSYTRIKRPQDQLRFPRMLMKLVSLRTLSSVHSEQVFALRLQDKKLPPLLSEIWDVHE
hcDAF12 ag – hcDAF-12 agonism, confirmation assay. shares compounds with hcDAF-12 act. HEK293 hcDAF-12 lit1-tk-luc reporter, luminescence; % of Δ7-dafachronic acid response. activation, % at 6.8 µM. actives 61% (n = 3,400). AID 743032;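 active means mean activation across triplicate tests above the threshold derived from the earlier primary screen, cut at about 5.5% in these data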
A number is an active result; . = inactive; / = no result shown. Only some compounds are listed: those with a hit (about 4.1% of all), similar ones and a draw of the others.

SMILES	hgDAF12 agonist	DAX1 inh-1	hcDAF-12 act	ssDAF-12 act	DAX1 inh-2	DAX1 inh confirm	SF1 AF2mut Luc	LXRb hcDAF ctr	hcDAF12 ag
COc1ccccc1NC(CC(=O)c1ccccc1)C(=O)OCC(=O)c1ccc(C)c(C)c1 (stereo unspecified)	22	7.8	17	3.3	.	21	8.1	.	12
COc1ccc(/C=N\NC(=O)c2sccc2C)cc1Cn1nc(C)cc1C	11	9.9	7.2	1.2	.	.	.	.	.
OC(CNc1ccccc1)Cn1ccc2ccccc21 (stereo unspecified)	.	.	.	.	.	/	/	/	/
C=CCN1C(=O)[C@H](CC(=O)N2CCN(C(=O)C3CC3)CC2)[C@@]2(C(=O)OCC)CCCC=C12	.	.	.	.	/	/	/	/	/
O=C1NN(c2ccccc2)C(=O)/C1=C/c1coc2ccccc2c1=O	13	4.8	17	1.7	.	.	.	.	.
CC(=O)C(C(c1ccccc1)N1CCOCC1)N1CCOCC1 (stereo unspecified)	.	.	.	.	.	/	/	/	/
O=C(Nc1c(-c2ccc(F)cc2)nc2ncccn12)c1ccc(F)cc1	.	.	.	.	/	/	/	/	/
NS(=O)(=O)c1ccc(NC(=O)c2ccc3c(c2)CCCC3)cc1	.	.	.	.	.	/	/	/	/
CC(C)Cc1cc(C(=O)Nc2ccc3c(c2)OCO3)no1	13	7.3	7.5	1.5	.	14	7.2	.	.
Cc1ccc(-c2cc(-c3ccccc3)no2)c(O)c1	11	6.8	16	3.1	.	14	3.7	.	19
COc1ccc(-c2cc(C(=O)Nc3ccc4c(c3)OCO4)no2)cc1	.	.	.	.	.	/	/	/	/
Cc1ccc(NC(=O)Nc2ccc3c(c2)OCO3)cc1F	11	7.5	8.0	.	.	12	9.6	.	.
CN1CCN(C(=O)/C=C/c2ccc3c(c2)OCO3)CC1	.	.	.	.	.	/	/	/	/
Fc1cccc(F)c1/C=C/c1ccc2ccccc2n1	20	5.7	23	2.7	.	16	8.4	.	23
O=S1(=O)C=CCN1Cc1cn(Cc2ccc(F)cc2)nn1	.	.	.	.	/	/	/	/	/
COc1ccc(/C=N/Nc2nc3ccccc3s2)cc1O	20	8.6	18	3.2	.	21	8.1	.	19
Cc1cc(SCC(=O)c2cccs2)nc2ccccc12	.	.	8.8	.	.	/	/	.	.
COc1ccc(C=C(c2nc3ccccc3s2)c2nc3ccccc3s2)cc1O	.	.	.	.	.	/	/	/	/
Clc1ccccc1OCc1nc(-c2ccccn2)no1	11	5.7	6.6	.	.	14	6.6	.	7.8
COc1ccc(C(=O)NCCSc2ccccc2)cc1	12	5.1	7.4	.	.	12	5.2	.	6.5
N/C(=N\OC(=O)/C=C/c1ccc(Br)cc1)c1ccccn1	12	4.7	8.0	2.2	.	9.3	7.0	.	8.3
CC(C)c1nnc(NC(=O)c2cc3cc(Br)ccc3oc2=O)s1	.	.	.	.	.	/	/	/	/
CC(=O)c1ccc(OCCCC(=O)Nc2ccc3c(c2)OCCO3)cc1	.	.	.	.	.	/	/	/	/
Cc1cc(C)c(NC(=O)c2ccc3nccnc3c2)c(C)c1	.	.	.	.	.	/	/	/	/
Oc1ccccc1-c1cc(-c2ccccc2)no1	15	6.2	22	4.8	.	20	14	.	19
O=C(NC1CC1)c1ccc2c(c1)S(=O)(=O)c1cc(Cl)ccc1C2=O	.	.	.	.	/	/	/	/	/
O=C(NCCOc1ccccc1)c1ccccc1NC(=O)C1CCCO1 (stereo unspecified)	11	5.6	9.0	.	.	8.3	7.3	.	10
